Results as given in the supplement of paper PMC6555819.

Legend:
Experiment in all cases: PBM binding z-score (relative to random genomic background probes); higher = stronger binding; sequences stand for … in GC…GCGATTGACAGCGTAGAATGAAGG
[1] = system: FXR:RXRa (NR concentration 270 nM, RXRa partner concentration 90 nM)
Procedure, shortened: (§1)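 Binding z-scores were set against random background probes. The data came from custom Agilent 4×180K protein-binding microarrays carrying double-stranded probes with 34-nt variable regions, incubated 1 h with ligand-free nuclear receptor dimers. Partner-specific antibodies detected binding, and scanned fluorescence was regression-normalized.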

[2] = system: LXRa:RXRa (NR concentration 270 nM, RXRa partner concentration 90 nM)
Procedure, shortened: as §1

[3] = system: LXRa homodimer (NR concentration 270 nM)
Procedure, shortened: as §1

[4] = system: LXRb:RXRa (NR concentration 270 nM, RXRa partner concentration 90 nM)
Procedure, shortened: as §1

[5] = system: LXRb homodimer (NR concentration 270 nM)
Procedure, shortened: as §1

[6] = system: PPARa:RXRa (NR concentration 270 nM, RXRa partner concentration 90 nM)
Procedure, shortened: as §1

[7] = system: PPARg:RXRa (NR concentration 180 nM, RXRa partner concentration 90 nM)
Procedure, shortened: as §1

[8] = system: PPARg:RXRa 270nM:90nM, anti-RXR (NR concentration 270 nM, RXRa partner concentration 90 nM)
Procedure, shortened: as §1

[9] = system: PPARg:RXRa 30nM:10nM, anti-RXR (NR concentration 30 nM, RXRa partner concentration 10 nM)
Procedure, shortened: as §1

[10] = system: PPARg:RXRa 90nM:30nM, anti-RXR (NR concentration 90 nM, RXRa partner concentration 30 nM)
Procedure, shortened: as §1

[11] = system: PPARg:RXRa DBDmut IVT, anti-RXR (DBD mutation: RXRa K156A/R161A, NR concentration 270 nM, RXRa partner concentration 90 nM)
Procedure, shortened: as §1

[12] = system: PPARg:RXRa IVT, anti-PPARg (NR concentration 270 nM, RXRa partner concentration 90 nM)
Procedure, shortened: as §1

[13] = system: PPARg DBDmut:RXRa IVT, anti-PPARg (DBD mutation: PPARg1 K132A/R137A, NR concentration 270 nM, RXRa partner concentration 90 nM)
Procedure, shortened: as §1

[14] = system: PPARg DBDmut IVT, anti-PPARg (DBD mutation: PPARg1 K132A/R137A, NR concentration 270 nM)
Procedure, shortened: as §1

[15] = system: PPARg homodimer (NR concentration 180 nM)
Procedure, shortened: as §1

[16] = system: PXR:RXRa (NR concentration 270 nM, RXRa partner concentration 90 nM)
Procedure, shortened: as §1

[17] = system: PXR homodimer (NR concentration 270 nM)
Procedure, shortened: as §1

[18] = system: RARa:RXR (NR concentration 270 nM, RXRa partner concentration 90 nM)
Procedure, shortened: as §1

[19] = system: RARa homodimer (NR concentration 270 nM)
Procedure, shortened: as §1

[20] = system: RARb:RXRa (NR concentration 270 nM, RXRa partner concentration 90 nM)
Procedure, shortened: as §1

| Sequence | PBM binding z-score [1] | PBM binding z-score [2] | PBM binding z-score [3] | PBM binding z-score [4] | PBM binding z-score [5] | PBM binding z-score [6] | PBM binding z-score [7] | PBM binding z-score [8] | PBM binding z-score [9] | PBM binding z-score [10] | PBM binding z-score [11] | PBM binding z-score [12] | PBM binding z-score [13] | PBM binding z-score [14] | PBM binding z-score [15] | PBM binding z-score [16] | PBM binding z-score [17] | PBM binding z-score [18] | PBM binding z-score [19] | PBM binding z-score [20] |
| --- | --- | --- | --- | --- | --- | --- | --- | --- | --- | --- | --- | --- | --- | --- | --- | --- | --- | --- | --- | --- |
| CAAACTAGGTCAAAGGTCAAAGTAGAGCCAACCA | 8.58 | 7.15 | 5.51 | 7.55 | 2.88 | 7.99 | 13.8 | 11.5 | 13 | 13.8 | 8.23 | 9.26 | 5.64 | 3.48 | 4.85 | 7.02 | 2.18 | 8.45 | 2.42 | – |
| CCTCGGAGGACAGAAGGTCAGATCTGTCCGCTTT | 1.34 | 1.57 | 0.283 | 1.25 | -0.347 | 1.62 | 0.155 | 0.812 | -0.772 | 0.0725 | 0.207 | -0.0702 | -0.934 | -1.55 | 1.35 | 1.65 | -0.42 | 1.98 | 0.321 | – |
| GCTGCTAGGTAAGGTTGGTCAGCTAACGGGTACG | -0.225 | -0.495 | -0.455 | -0.746 | -0.795 | -0.411 | -0.199 | -0.51 | -0.761 | -0.734 | 0.515 | 0.0144 | -1.12 | -0.451 | -0.00134 | -0.363 | -0.442 | -0.608 | -0.745 | – |
| ACTAGTTGGTCACCTGAGGTCACACACAATTCGG | 4.76 | 6.29 | 6.67 | 4.97 | 1.5 | 4.17 | 2.75 | 3.37 | 1.09 | 2.1 | 2.55 | 3.78 | 1.79 | 1.35 | 4.91 | 6.25 | 3.12 | 5.48 | 2.94 | 3.91 |
| TAGCCTAGGTCATTCAGGCGCCAGTATAGAAAGC | 5.09 | 3.26 | 0.555 | 2.5 | 0.661 | 3.35 | 2.01 | 2.37 | 0.32 | 1.41 | 1.59 | 2.61 | 0.787 | -0.107 | 1.85 | 1.68 | -0.342 | 2.44 | -0.00217 | 3.56 |
| CCTACTGGGCCAAGGTCATTGAGCAGTCAAAGCA | 3.17 | 3.17 | 0.657 | 2.72 | -0.573 | 4.19 | 4.27 | 4.54 | 1.77 | 3.8 | 3.78 | 4.64 | 0.0966 | 0.249 | 1.29 | 3.5 | 1.2 | 3.64 | -0.199 | 3.21 |
| TAGCCTAGGACATGCGGGCCAGTATAGTGTCGGC | -0.531 | -0.882 | -1.1 | -1.16 | -1.2 | -0.741 | 0.232 | -0.867 | -0.747 | -0.931 | -0.985 | -0.448 | -1.11 | -0.53 | -1.04 | -0.867 | -0.905 | -0.797 | -0.552 | – |
| CCTACTGGGCCACGTAAGGTCATTGATTCAGTGA | 3.42 | 5.12 | 3.52 | 3.3 | -0.468 | 3.47 | 3.29 | 3.76 | 0.808 | 2.54 | 5.56 | 5.43 | 0.00703 | -0.733 | 1.14 | 4.38 | 1.49 | 3.25 | 0.62 | 3.02 |
